According to PubChem BioAssay (NCI):
The panel holds about 83,000 compounds, 20% with a hit somewhere; the sample as a whole holds those more often.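 The endpoint reported here, percent growth, reads 100 for growth as untreated, 0 for no net growth and -100 for all cells dead.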 Values without a mark were called inactive. Rule for the calls: active = growth percent below 10; inactive = the rest.

Tested on: SNB-19 CNS
Assay: NCI-60 one-dose screen, 48 h (100 = growth as untreated, 0 = no growth, -100 = all killed)
Details: 10 µM unless noted

| Compound | growth |
| --- | --- |
| Cc1ccc2sc3c(NCCCNCCO)nc4ccccc4c3c(=O)c2c1 | 68.5% |
| NCCOc1ncccc1/C=C1\c2ccccc2-c2ccc(F)cc21 | 16% |
| CNCCNc1nc2ccccc2c2c(=O)c3cc(OC)ccc3sc12 | 57.6% |
| CC(C)c1ccc(S(=O)(=O)NC(=O)NC2CCCC2)cc1 | 100% |
| COc1cc(/C=C2\CN(C)C/C(=C\c3cc(CN4CCCC4)c(O)c(OC)c3)C2=O)cc(CN2CCCC2)c1O | 74.7% |
| Nc1ccccc1-c1ccc(-c2ccc(Cl)cc2)c2c1[nH]c1ccccc12 | 81.8% |
| O=C(Cn1cc(COc2ncnc3c2cnn3-c2ccccc2)nn1)Nc1ccccn1 | 90.8% |
| NCCOc1ccccc1/C=C1\c2ccccc2-c2ccc([N+](=O)[O-])cc21 | 10.6% |
| COc1cc(/C(C#N)=C/c2nc3c(N4CCOCC4)nc(Cl)nc3n2C)cc(OC)c1OC | 17.7% |
| Cc1ccc2cccc(Oc3ccc(Nc4ncnc5onc(-c6ccccc6)c45)cc3)c2n1 | 92.3% |
| COC(=O)/C(CCC=C(C)C)=C1\[C@@H](OC(C)=O)C[C@@]2(C)[C@H]1C[C@@H](O)[C@H]1[C@@]3(C)CC[C@H](NCc4ccccc4)[C@@H](C)[C@@H]3CC[C@@]12C | 81.9% |
| COc1cc(/C=C/C(=O)c2ccc(Cl)cc2)cc(CN2CCCCC2)c1O | 85.4% |
| O=C(/C=C/c1ccc(Cl)cc1)c1ccc(Nc2nc(NCCO)nc(Nc3ccc(Cl)cc3)n2)cc1 | 77.6% |
| CN1CCN(Cc2ccc(NC(=O)c3[nH]ncc3Nc3cc(OC4CCCC4)ncn3)cc2)CC1 | 59.8% |
| Cn1c(/C=C(\C#N)c2ccccc2)nc2c(N3CCOCC3)nc(Cl)nc21 | 56.9% |
| CCN1C(=O)N(CC)C2Nn3c(s/c(=C\c4ccccc4F)c3=O)=NC21 (centres undefined) | 45.5% |
| Cc1ccccc1CNC(=O)C1CN(c2ccc(Cl)cc2)N(c2ccc(Cl)cc2)C1=O (centres undefined) | 89.5% |
| CCCCC1CCc2cccc3c(SCC(=O)N(C)c4ccc(Cl)cc4)cc[n+]1c23 (centres undefined) | 97.2% |
| Clc1ccc(Oc2ccc(Nc3ncnc4onc(-c5ccccc5)c34)cc2)c(Cl)c1 | 106% |
| O=C(O)c1cn(C2CC2)c2cc(N3CCN(C(=O)C[n+]4ccccc4)CC3)c(F)cc2c1=O | 99.4% |

| Compound | growth |
| --- | --- |
| O=C(CSc1nc2ccccc2c(=O)n1-c1ccccc1)Nc1ccc(C(=O)/C=C/c2ccc(Cl)cc2)cc1 | 96.1% |
| Cc1nc(Nc2cn[nH]c2C(=O)Nc2ccc(CN3CCN(C)CC3)cc2)c2ccsc2n1 | 107% |
| CN1C(=O)N(C)C2Nn3c(s/c(=C4\C(=O)N(CCc5ccccc5)c5ccccc54)c3=O)=NC21 (centres undefined) | 85.7% |
| O=C(/C=C/c1ccc(C(F)(F)F)cc1)c1ccc(Nc2nc(NCCO)nc(N3CCOCC3)n2)cc1 | 39.5% |
| COc1cc(/C=C/C(=O)c2ccc(Nc3nc(NCCO)nc(N4CCOCC4)n3)cc2)cc(OC)c1OC | 30.5% |
| COc1cc(/C=C2\CN(S(=O)(=O)c3ccccc3)C/C(=C\c3cc(CN4CCCC4)c(O)c(OC)c3)C2=O)cc(CN2CCCC2)c1O | 12.2% |
| O=c1c2cc(F)ccc2sc2c(Nc3ccncc3)nc3ccccc3c12 | 25.5% |
| O=c1c2cc(F)ccc2sc2c(NCCN3CCCC3)nc3ccccc3c12 | 69.2% |
| CNC(=O)c1cc(Oc2ccc(CC(=O)Nc3cc(C(C)(C)C)cn3C)cc2)ccn1 | 69.9% |
| COc1cc2nc(NC3CCCC3)nc(NC3CCN(C(C)C)CC3)c2cc1OC | 88% |
| O=C(NCc1ccco1)C1CN(c2ccc(Cl)cc2)N(c2ccc(Cl)cc2)C1=O (centres undefined) | 54.4% |
| COc1cccc2cc(N(C)c3nc(C)nc4ccsc34)ccc12 | 24.1% |
| CN1C(=O)N(C)C2(c3ccccc3)OC(=S)NC12c1ccccc1 (centres undefined) | 98.4% |
| Nc1nc(-c2cnccn2)nn1-c1nc2ccccc2s1 | 98.2% |
| COc1ccc(N)c(-c2cc3c(c4c2[nH]c2ccc(OC)cc24)CCCC3)c1 | 88.5% |
| COc1cccc(/C(C#N)=C/c2nc3c(N4CCOCC4)nc(Cl)nc3n2C)c1 | 55.6% |
| O=c1c(-c2nc3ccccc3[nH]2)cc2ccccc2n1Cc1cn(Cc2ccc(N3CCOCC3)cc2)nn1 | 48% |
| Cn1c2c(c(=O)[nH]c1=O)NC1=C(C(=O)c3ccccc31)C1(C=C(O)c3ccccc31)N2 (centres undefined) | 114% |
| COC(=O)/C(CCC=C(C)C)=C1\[C@@H](OC(C)=O)C[C@@]2(C)[C@H]1C[C@@H](O)[C@H]1[C@@]3(C)CC[C@H](NCCCNCCCCNCCCN)[C@@H](C)[C@@H]3CC[C@@]12C | 61.8% |
